# How the values were obtained:
# Test in all cases: DAPPL (digital affinity profiling via proximity ligation, sequencing); 10 mM Tris-HCl pH 7.5, 50 mM NaCl, 1 mM DTT, 4% glycerol, room temperature, 30 min; GST-TFs on glutathione beads, 16-mer random dsDNA library, 0.1% formaldehyde crosslink after washing; high values mean tight binding
# Details in all cases: protein: recombinant; tags: N-terminal GST; dsDNA, one strand shown
# FLI1 = target: T1, FLI1 (Homo sapiens, UniProt Q01543 1-452)
# T1 sequence: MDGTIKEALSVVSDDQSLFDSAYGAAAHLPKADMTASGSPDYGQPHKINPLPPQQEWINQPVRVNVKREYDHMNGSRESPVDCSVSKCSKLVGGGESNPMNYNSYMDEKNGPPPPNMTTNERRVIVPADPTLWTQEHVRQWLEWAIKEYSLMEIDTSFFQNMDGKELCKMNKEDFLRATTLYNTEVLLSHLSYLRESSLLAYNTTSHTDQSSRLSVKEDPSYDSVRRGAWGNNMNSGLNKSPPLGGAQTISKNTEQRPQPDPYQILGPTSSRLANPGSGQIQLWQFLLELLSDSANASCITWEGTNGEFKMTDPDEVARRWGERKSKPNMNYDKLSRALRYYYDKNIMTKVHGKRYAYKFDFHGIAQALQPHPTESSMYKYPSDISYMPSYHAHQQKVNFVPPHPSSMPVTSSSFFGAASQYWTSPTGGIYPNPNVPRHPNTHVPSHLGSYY
# Method in brief: (§1)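 Pools were built from human transcription factors expressed in yeast as GST fusions, captured on glutathione beads and DNA-barcoded, along with a tag-only sample. Incubation with 200 nmole of a 16-mer random double-stranded DNA library lasted 30 min at room temperature in Tris/NaCl/DTT/glycerol buffer, and was followed by washing, 0.1% formaldehyde crosslinking, proximity ligation, PCR amplification and Illumina NextSeq500 sequencing. Binding signal is the quotient of each hexamer's read frequency for a factor and its frequency for the tag-only sample.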
# ELK1 = target: T2, ELK1 (Homo sapiens, UniProt P19419 1-428)
# T2 sequence: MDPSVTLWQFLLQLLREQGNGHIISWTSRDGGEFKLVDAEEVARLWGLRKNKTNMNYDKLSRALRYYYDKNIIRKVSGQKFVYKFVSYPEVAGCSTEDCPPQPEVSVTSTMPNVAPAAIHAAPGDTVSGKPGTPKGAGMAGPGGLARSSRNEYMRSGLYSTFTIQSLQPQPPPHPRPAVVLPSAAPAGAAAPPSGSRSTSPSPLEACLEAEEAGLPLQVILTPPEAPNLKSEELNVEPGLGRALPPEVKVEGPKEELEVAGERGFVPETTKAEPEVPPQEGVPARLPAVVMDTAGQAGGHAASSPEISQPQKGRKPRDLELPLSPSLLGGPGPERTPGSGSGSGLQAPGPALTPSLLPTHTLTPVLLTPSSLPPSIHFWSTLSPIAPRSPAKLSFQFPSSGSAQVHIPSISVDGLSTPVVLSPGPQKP
# Method in brief: as §1
# GABPA = target: T3, GABPA (Homo sapiens, UniProt Q06546 1-454)
# T3 sequence: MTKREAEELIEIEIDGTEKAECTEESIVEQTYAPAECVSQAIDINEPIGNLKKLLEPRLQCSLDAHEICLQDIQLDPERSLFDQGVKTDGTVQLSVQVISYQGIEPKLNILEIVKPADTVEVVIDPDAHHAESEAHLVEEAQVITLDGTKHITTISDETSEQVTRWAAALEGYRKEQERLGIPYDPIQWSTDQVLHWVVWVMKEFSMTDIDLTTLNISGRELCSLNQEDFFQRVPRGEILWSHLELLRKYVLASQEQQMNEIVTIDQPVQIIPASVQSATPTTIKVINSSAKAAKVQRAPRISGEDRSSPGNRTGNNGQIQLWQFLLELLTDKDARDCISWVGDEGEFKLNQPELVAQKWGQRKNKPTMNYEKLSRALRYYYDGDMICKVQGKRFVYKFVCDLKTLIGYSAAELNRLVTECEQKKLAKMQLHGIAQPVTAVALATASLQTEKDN
# Method in brief: as §1
# ERG = target: T4, ERG (Homo sapiens, UniProt P11308 1-479)
# T4 sequence: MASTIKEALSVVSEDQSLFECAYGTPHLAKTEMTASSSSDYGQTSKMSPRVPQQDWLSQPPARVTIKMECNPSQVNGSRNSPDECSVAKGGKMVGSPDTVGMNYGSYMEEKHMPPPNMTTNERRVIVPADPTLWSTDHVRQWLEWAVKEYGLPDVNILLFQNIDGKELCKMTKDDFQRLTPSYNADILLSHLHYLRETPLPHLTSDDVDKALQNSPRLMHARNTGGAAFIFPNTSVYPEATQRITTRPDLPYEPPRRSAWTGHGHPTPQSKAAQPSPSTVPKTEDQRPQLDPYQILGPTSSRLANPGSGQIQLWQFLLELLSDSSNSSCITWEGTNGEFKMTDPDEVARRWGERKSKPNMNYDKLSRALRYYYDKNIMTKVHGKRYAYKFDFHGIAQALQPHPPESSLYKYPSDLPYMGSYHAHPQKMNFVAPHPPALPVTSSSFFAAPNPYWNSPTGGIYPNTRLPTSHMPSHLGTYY
# Method in brief: as §1
# ELF1 = ELF1 (Homo sapiens, UniProt P32519 1-619)
# ELF1, sequence (P32519 whole entry): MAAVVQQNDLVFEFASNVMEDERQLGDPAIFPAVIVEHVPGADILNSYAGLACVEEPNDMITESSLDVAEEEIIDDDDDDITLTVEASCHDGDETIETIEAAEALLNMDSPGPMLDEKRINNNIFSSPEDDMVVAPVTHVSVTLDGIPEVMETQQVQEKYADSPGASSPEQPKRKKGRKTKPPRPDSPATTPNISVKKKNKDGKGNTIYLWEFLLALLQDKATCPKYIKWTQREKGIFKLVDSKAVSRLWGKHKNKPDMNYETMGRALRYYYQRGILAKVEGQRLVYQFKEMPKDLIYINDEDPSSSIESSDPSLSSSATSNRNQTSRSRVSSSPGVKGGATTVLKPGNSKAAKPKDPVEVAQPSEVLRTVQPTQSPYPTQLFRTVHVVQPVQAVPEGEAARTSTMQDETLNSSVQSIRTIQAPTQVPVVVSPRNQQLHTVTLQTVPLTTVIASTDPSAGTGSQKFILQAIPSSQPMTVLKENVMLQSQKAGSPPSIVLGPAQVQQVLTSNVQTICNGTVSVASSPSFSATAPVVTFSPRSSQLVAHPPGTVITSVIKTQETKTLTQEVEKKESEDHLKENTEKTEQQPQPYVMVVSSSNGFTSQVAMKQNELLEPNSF
# Method in brief: as §1
# EHF = target: T5, EHF (Homo sapiens, UniProt Q9NZC4 1-300)
# T5 sequence: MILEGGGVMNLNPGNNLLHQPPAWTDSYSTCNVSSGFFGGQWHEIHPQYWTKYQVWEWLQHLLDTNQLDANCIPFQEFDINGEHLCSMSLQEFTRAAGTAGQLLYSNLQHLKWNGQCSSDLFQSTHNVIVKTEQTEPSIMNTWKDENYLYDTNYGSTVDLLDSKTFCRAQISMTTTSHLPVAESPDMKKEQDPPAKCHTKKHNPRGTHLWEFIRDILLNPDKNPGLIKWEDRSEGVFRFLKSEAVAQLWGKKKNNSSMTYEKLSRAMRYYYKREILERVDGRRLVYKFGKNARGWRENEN
# Method in brief: as §1
# SPI1 = SPI1 (Homo sapiens, UniProt P17947 1-270)
# Method in brief: as §1
# SPIB = SPIB (Homo sapiens, UniProt Q01892 1-262)
# SPIB, sequence (Q01892 whole entry): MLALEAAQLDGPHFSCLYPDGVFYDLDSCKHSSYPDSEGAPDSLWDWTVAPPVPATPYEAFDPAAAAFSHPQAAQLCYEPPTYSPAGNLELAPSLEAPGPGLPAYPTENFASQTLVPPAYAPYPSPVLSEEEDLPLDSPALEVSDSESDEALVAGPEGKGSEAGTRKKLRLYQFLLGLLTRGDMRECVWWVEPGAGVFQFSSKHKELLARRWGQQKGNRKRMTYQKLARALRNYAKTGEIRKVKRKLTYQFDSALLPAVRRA
# Method in brief: as §1
# ELK3 = target: T6, ELK3 (Homo sapiens, UniProt P41970 1-407)
# T6 sequence: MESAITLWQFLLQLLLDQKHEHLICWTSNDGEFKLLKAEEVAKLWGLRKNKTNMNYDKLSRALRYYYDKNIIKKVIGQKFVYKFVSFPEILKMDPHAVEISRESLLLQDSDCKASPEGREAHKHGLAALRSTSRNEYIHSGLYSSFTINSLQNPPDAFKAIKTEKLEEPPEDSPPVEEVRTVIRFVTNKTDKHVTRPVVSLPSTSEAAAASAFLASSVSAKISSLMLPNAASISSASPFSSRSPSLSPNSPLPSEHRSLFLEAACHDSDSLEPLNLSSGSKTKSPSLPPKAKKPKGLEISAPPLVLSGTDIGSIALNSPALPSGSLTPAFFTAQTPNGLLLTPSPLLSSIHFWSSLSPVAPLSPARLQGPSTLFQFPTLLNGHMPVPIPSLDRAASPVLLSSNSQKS
# Method in brief: as §1
# ETV5 = ETV5 (Homo sapiens, UniProt P41161 1-510)
# ETV5, sequence (P41161 whole entry): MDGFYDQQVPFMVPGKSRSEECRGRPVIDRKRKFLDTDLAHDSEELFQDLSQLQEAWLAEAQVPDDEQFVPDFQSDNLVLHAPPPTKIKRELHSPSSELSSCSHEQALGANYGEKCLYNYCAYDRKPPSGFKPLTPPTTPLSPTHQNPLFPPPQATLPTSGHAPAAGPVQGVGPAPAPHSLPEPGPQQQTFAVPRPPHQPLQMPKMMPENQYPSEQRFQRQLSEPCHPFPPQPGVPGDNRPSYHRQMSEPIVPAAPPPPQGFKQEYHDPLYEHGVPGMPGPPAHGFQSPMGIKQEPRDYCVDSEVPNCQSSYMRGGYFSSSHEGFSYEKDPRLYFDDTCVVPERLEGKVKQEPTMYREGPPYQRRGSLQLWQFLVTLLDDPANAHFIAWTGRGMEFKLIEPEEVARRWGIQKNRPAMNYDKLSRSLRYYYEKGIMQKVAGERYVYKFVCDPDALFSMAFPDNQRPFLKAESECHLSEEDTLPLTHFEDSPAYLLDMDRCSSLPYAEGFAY
# Method in brief: as §1
sequence,measurement,setting,value
AAACCG,binding signal,FLI1,"1.05 fold enrichment (6-mer frequency, TF over GST control)"
same,binding signal,ELK1,"1.05 fold enrichment (6-mer frequency, TF over GST control)"
same,binding signal,GABPA,"1.07 fold enrichment (6-mer frequency, TF over GST control)"
same,binding signal,ERG,"1.13 fold enrichment (6-mer frequency, TF over GST control)"
same,binding signal,ELF1,"1.12 fold enrichment (6-mer frequency, TF over GST control)"
same,binding signal,EHF,"1.08 fold enrichment (6-mer frequency, TF over GST control)"
same,binding signal,SPI1,"1.25 fold enrichment (6-mer frequency, TF over GST control)"
same,binding signal,SPIB,"1.05 fold enrichment (6-mer frequency, TF over GST control)"
same,binding signal,ELK3,"1.09 fold enrichment (6-mer frequency, TF over GST control)"
same,binding signal,ETV5,"1.07 fold enrichment (6-mer frequency, TF over GST control)"
